In general, inhibition refers to the change of the read-out against control, counted positive when it falls.

The target of assay [1] is Protein kinase C gamma type (Homo sapiens) (UniProt P05129). As to conditions: at 1 µM.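 Further: each value is an averaged percent inhibition of the enzyme.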
The target of assay [2] is T1, Protein kinase C iota type (Homo sapiens) (UniProt P41743).
T1 sequence (whole entry): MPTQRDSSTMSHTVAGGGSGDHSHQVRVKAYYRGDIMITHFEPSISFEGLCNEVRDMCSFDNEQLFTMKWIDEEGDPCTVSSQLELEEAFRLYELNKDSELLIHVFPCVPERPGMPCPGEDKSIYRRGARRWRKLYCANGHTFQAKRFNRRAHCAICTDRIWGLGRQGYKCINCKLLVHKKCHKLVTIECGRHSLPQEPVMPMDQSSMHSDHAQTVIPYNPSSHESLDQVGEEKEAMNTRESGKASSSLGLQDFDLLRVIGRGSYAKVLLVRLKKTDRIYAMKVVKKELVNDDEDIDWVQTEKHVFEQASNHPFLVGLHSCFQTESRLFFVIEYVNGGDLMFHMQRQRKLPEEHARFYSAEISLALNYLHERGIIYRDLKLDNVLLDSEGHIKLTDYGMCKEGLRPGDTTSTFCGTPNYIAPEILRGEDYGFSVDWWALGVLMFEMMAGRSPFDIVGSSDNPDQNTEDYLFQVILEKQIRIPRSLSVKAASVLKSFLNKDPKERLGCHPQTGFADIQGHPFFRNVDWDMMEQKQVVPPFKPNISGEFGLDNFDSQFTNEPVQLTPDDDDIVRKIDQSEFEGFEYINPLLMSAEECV
As to conditions: at 0.1 µM.

For assay [3], the target named is T1, Protein kinase C iota type (Homo sapiens). To be noted: at 1 µM.
The target of assay [4] is Protein kinase C theta type (Homo sapiens) (UniProt Q04759). To be noted: at 0.1 µM.
Sequence of Protein kinase C theta type (Homo sapiens) (Q04759 whole entry, looked up): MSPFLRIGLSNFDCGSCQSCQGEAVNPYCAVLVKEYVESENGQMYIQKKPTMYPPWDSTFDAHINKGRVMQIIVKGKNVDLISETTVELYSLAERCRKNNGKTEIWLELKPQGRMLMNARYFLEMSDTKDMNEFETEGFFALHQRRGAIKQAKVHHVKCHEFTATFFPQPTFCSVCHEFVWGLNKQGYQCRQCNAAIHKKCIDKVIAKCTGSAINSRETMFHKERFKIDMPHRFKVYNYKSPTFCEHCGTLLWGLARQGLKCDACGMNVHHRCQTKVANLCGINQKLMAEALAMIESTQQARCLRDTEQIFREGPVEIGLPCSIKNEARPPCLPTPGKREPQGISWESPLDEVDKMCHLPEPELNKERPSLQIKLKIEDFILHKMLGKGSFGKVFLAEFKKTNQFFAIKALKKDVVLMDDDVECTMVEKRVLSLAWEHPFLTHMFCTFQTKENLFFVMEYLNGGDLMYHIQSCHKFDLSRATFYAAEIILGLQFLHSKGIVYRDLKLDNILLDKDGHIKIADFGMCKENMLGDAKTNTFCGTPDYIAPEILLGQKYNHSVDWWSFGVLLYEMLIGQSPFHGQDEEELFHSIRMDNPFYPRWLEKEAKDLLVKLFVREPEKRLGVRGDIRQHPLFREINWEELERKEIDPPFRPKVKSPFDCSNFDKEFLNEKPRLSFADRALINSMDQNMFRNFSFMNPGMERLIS
Assay [5] has the same target. As to conditions: at 1 µM.
In assay [6] the target is Protein kinase C beta type (Homo sapiens) (UniProt P05771). To be noted: at 0.1 µM.
Sequence of Protein kinase C beta type (Homo sapiens) (P05771 2-671 limits assumed): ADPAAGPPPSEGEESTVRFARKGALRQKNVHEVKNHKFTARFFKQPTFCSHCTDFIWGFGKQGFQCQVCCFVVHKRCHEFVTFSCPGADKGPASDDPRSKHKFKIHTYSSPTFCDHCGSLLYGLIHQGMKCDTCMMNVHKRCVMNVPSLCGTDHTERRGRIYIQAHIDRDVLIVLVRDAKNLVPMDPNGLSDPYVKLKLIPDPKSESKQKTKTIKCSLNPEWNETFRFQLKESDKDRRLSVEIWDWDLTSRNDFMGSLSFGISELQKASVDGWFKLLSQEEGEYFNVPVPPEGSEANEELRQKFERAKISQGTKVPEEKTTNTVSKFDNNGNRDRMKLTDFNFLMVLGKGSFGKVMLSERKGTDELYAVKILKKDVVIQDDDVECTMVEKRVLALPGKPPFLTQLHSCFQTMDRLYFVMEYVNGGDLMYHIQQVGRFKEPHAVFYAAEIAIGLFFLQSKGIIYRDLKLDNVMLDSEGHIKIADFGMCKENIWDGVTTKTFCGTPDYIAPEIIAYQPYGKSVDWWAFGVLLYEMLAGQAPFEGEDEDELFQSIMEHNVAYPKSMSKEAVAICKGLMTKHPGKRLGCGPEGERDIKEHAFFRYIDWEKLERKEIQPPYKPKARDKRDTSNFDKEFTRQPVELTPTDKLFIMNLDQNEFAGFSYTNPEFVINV
Assay [7] shares this target. To be noted: at 1 µM.
Assay [8] has as its target T2, Serine/threonine-protein kinase D1 (Homo sapiens) (UniProt Q15139).
T2 sequence (whole entry): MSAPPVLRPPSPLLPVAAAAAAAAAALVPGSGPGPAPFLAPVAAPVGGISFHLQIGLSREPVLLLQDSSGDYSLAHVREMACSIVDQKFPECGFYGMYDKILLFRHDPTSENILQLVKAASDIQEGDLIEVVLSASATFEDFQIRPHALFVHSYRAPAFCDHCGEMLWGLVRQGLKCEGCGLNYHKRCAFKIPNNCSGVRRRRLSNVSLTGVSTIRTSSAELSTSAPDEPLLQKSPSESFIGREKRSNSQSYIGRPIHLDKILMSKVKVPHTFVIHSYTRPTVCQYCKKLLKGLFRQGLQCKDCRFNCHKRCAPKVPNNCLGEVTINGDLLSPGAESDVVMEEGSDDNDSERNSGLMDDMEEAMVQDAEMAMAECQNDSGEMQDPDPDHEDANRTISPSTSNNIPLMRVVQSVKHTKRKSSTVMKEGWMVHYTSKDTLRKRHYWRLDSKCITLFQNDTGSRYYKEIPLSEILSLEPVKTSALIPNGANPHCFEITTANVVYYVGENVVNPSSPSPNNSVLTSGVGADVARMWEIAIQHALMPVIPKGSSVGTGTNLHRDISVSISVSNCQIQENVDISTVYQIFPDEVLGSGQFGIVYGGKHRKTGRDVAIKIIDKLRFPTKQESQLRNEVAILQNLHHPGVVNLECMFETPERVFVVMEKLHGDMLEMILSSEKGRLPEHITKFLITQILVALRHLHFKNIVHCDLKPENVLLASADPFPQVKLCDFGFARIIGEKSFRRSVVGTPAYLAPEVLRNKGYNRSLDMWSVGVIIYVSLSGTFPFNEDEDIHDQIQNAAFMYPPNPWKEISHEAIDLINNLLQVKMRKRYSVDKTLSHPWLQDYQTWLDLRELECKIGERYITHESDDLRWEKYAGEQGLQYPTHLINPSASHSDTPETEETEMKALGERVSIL
As to conditions: at 0.1 µM.

The target of assay [9] is T2, Serine/threonine-protein kinase D1 (Homo sapiens). As to conditions: at 1 µM.
For assay [10], the target named is T3, Serine/threonine-protein kinase D2 (Homo sapiens) (UniProt Q9BZL6).
T3 sequence (whole entry): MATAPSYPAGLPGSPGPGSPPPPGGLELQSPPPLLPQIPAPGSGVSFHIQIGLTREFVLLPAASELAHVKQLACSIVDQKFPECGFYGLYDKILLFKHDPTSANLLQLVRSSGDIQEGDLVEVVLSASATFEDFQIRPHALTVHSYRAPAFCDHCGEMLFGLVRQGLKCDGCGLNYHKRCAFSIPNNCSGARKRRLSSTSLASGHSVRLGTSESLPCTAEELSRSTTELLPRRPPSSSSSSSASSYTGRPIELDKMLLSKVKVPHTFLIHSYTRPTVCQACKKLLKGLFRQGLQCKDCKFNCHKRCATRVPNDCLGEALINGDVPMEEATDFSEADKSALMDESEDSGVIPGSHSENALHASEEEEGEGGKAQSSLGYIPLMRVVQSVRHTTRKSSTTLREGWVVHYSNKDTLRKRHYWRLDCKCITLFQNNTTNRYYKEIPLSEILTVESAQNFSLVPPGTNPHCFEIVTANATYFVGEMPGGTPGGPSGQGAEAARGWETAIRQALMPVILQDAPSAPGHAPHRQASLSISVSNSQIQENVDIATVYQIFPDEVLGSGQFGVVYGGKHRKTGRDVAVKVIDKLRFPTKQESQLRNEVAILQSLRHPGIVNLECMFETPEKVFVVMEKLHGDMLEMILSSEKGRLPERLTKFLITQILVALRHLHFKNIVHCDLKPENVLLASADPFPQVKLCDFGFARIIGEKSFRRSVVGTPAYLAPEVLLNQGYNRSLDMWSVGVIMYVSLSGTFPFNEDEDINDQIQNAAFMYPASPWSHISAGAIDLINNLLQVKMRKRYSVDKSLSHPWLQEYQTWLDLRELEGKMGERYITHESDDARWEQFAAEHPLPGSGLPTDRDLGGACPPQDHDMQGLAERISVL
To be noted: at 0.1 µM.

Assay [11] addresses T3, Serine/threonine-protein kinase D2 (Homo sapiens). As to conditions: at 1 µM.
The target in assay [12] is T4, Serine/threonine-protein kinase D3 (Homo sapiens) (UniProt O94806).
T4 sequence (whole entry): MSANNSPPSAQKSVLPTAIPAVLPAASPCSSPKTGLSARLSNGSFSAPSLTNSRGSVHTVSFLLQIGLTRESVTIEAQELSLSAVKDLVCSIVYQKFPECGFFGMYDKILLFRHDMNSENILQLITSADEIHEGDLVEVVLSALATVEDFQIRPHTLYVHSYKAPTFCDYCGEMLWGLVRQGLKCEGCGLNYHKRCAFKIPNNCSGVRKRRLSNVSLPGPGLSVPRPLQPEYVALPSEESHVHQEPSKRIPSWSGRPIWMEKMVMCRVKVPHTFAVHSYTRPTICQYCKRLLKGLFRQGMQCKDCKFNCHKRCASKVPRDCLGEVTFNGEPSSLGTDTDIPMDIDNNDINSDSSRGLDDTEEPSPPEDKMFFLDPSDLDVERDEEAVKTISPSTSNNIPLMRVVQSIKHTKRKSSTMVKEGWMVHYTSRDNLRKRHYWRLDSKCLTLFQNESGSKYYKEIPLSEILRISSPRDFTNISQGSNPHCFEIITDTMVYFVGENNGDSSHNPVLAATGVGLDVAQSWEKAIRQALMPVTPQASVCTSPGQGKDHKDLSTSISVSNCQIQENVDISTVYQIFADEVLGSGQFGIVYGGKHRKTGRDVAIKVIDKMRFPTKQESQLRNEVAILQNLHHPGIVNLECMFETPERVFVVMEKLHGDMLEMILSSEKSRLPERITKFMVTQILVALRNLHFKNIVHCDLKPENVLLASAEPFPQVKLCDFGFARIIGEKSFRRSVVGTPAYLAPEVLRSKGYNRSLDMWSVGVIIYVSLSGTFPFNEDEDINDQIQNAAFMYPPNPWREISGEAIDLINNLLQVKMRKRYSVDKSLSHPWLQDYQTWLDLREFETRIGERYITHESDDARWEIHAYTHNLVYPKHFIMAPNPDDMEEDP
To be noted: at 0.1 µM.

In assay [13] the target is T4, Serine/threonine-protein kinase D3 (Homo sapiens). To be noted: at 1 µM.
Assay [14] addresses T5, cGMP-dependent protein kinase 1 (Homo sapiens) (UniProt Q13976).
T5 sequence (whole entry): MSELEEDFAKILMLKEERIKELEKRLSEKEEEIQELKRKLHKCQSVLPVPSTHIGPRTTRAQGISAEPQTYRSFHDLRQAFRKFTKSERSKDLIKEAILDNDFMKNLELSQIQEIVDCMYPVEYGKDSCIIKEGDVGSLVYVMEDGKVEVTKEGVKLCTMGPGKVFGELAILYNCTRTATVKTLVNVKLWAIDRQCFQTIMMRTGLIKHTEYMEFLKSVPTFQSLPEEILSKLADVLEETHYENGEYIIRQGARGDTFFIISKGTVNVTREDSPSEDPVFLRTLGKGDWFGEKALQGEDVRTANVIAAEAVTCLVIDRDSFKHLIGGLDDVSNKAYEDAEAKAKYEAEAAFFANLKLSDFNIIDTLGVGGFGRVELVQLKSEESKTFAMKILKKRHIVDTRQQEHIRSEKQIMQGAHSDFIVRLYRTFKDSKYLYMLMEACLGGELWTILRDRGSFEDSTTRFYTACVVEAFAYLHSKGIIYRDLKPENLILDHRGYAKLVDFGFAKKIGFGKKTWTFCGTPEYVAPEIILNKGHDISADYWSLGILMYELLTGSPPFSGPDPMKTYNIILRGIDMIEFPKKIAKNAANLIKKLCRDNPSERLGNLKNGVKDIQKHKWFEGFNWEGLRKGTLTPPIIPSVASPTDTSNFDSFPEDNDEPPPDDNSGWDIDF
To be noted: at 0.1 µM.

For assay [15], the target named is T5, cGMP-dependent protein kinase 1 (Homo sapiens). As to conditions: at 1 µM.
Assay [16] concerns the target T6, cGMP-dependent protein kinase 2 (Homo sapiens) (UniProt Q13237).
T6 sequence (whole entry): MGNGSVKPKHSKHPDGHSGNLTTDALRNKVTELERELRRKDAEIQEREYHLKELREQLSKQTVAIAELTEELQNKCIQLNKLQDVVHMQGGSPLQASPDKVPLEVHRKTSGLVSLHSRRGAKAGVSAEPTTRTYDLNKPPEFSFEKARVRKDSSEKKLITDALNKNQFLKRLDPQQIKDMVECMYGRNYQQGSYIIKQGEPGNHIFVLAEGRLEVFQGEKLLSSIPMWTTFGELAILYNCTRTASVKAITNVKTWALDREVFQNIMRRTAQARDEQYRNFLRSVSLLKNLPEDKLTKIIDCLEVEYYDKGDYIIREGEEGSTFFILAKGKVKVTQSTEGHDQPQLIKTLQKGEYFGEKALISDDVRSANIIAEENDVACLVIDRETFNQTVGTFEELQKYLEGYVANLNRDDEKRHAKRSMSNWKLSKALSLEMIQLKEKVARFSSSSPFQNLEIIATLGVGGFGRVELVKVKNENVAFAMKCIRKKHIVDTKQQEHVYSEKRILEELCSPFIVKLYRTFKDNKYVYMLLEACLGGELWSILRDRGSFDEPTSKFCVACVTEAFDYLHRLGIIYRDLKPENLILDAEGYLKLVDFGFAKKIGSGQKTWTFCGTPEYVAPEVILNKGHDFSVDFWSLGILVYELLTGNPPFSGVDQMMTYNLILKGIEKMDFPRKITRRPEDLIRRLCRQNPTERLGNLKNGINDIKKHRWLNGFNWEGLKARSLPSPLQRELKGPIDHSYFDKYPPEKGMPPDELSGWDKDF
As to conditions: at 0.1 µM.

Assay [17] concerns the target T6, cGMP-dependent protein kinase 2 (Homo sapiens). As to conditions: at 1 µM.
Assay [18] addresses T7, cAMP-dependent protein kinase catalytic subunit PRKX (Homo sapiens) (UniProt P51817).
T7 sequence (whole entry): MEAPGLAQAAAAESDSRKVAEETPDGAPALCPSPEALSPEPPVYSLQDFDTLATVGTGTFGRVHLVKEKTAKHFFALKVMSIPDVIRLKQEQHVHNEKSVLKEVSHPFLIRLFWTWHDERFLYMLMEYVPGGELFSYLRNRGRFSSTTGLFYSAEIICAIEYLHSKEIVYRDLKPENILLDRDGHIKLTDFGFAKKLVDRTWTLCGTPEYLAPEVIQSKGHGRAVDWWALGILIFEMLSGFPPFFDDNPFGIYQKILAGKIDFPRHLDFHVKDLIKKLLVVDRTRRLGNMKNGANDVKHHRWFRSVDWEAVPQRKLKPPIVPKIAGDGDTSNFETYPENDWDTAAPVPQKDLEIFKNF
As to conditions: at 0.1 µM.

Assay [19] deals with T7, cAMP-dependent protein kinase catalytic subunit PRKX (Homo sapiens). To be noted: at 1 µM.
Assay [20] concerns the target Rho-associated protein kinase 1 (Homo sapiens) (UniProt Q13464). As to conditions: at 0.1 µM.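 Further: values are mean percent inhibition of ROCK1.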

Several values for one entry are separate records, joined by “and”; a condition that tells them apart may be missing. Equal values may be shown once.

Sequence of Rho-associated protein kinase 1 (Homo sapiens) (Q13464 2-1354 limits assumed): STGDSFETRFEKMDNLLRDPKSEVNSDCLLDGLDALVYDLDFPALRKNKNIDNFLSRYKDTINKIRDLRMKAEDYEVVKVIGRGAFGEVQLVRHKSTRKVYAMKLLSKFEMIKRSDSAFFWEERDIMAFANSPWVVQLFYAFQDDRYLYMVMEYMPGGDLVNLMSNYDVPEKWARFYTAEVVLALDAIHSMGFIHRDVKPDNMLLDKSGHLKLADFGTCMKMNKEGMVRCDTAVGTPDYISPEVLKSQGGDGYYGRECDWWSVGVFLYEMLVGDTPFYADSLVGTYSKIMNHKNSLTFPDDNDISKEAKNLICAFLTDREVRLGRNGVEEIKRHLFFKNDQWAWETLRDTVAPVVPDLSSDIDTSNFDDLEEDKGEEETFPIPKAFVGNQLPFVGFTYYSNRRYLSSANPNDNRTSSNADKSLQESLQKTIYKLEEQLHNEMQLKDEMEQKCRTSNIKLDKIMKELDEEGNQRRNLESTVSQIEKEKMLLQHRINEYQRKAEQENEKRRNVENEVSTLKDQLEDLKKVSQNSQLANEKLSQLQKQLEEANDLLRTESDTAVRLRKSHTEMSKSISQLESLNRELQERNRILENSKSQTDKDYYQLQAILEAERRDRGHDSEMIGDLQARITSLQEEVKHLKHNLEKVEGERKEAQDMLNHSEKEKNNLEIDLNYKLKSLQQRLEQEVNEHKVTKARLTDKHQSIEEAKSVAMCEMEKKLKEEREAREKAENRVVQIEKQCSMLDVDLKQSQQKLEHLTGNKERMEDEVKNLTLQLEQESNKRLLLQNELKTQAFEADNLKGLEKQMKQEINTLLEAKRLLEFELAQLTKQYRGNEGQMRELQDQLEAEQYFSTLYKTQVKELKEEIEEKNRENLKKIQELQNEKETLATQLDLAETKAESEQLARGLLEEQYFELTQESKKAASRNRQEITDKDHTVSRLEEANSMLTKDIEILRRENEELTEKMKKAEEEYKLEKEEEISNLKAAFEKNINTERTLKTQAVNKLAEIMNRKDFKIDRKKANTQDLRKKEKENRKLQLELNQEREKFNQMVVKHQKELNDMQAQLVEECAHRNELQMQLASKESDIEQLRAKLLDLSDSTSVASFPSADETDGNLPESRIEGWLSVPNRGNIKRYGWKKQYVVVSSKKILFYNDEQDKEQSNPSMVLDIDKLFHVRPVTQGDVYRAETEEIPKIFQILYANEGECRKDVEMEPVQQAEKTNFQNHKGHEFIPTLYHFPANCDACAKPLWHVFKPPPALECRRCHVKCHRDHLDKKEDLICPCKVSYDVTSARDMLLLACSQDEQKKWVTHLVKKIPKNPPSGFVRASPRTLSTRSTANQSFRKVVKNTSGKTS

Take `CN1CCC(C(=O)Nc2n[nH]c3nc(-c4ccc(O)cc4)c(Br)cc23)CC1`: the inhibition in assay [1] was 7.76% and 8.57%; in [2] it was 3.63% and -0.08%; in assay [3], 8.06% and 5.91%; in assay [4], 2.17% and 0.5%; in assay [5], 7.83% and 2.97%; in [6], 6.51% and 5.4%. Moreover, the inhibition was 30.5% and 31.2% in assay [7]; 1.71% and 3.32% in assay [8]; 5.76% and 5.75% in [9]; 1.9% and 3.95% in assay [10]; 4.6% and 3.02% in assay [11]; 1.49% and 1.43% in assay [12]. Further, the inhibition was 3.3% and 2.68% in assay [13]; 2.6% and 0.38% in assay [14]; 8.03% and 6.39% in assay [15]; 2.67% and 0.36% in assay [16]; 8.41% and 4.33% in assay [17]; 3.06% and 1.23% in assay [18]. The inhibition in assay [19] is 6.6% and 1.62%; in assay [20] it was 1.28% and -0.29%.

Values taken from ChEMBL document CHEMBL1961873, “Compounds: GSK PKIS; Assays: Nanosyn kinase panel” (2012).
